In the supplement of paper PMC4466140:

B1: unnamed (peptide)
chain: IKKRNKIRLPSGSPE
B2: unnamed (peptide)
chain: RPVPRRPSQPLNTLS

Target: AgAbp1
Experiment: SPOT peptide array binding signal intensity (averaged, normalized) (arbitrary units (background-subtracted, floor 0; scale differs between SH3 domains)); higher = stronger binding of the SH3 domain to the peptide
Method in brief: (§1)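 Peptides were synthetic 15-mers on cellulose membranes, with every cysteine replaced by serine. They were incubated overnight at 4°C with GST-SH3 domains from four yeast species at 10 μg/ml in TBS-based blocking buffer. Binding signal, the replicate-averaged normalized and background-subtracted spot intensity, is in arbitrary units that differ between domains.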

Binder | SPOT peptide array binding signal intensity
B1 | 286
B2 | 306

Target: AgBbc1
Experiment: as above
Method in brief: as §1

Binder | SPOT peptide array binding signal intensity
B1 | 23.8
B2 | 801

Target: AgBem1-D1
Experiment: as above
Method in brief: as §1

Binder | SPOT peptide array binding signal intensity
B1 | 55
B2 | 68.5

Target: AgBzz1-D1
Experiment: as above
Method in brief: as §1

Binder | SPOT peptide array binding signal intensity
B1 | 22
B2 | 100

Target: AgBzz1-D2
Experiment: as above
Method in brief: as §1

Binder | SPOT peptide array binding signal intensity
B1 | 34.5
B2 | 89

Target: AgCyk3
Experiment: as above
Method in brief: as §1

Binder | SPOT peptide array binding signal intensity
B1 | 7
B2 | 1.25

Target: AgFus1
Experiment: as above
Method in brief: as §1

Binder | SPOT peptide array binding signal intensity
B1 | 279
B2 | 24

Target: AgHof1
Experiment: as above
Method in brief: as §1

Binder | SPOT peptide array binding signal intensity
B1 | 52.5
B2 | 32.8

Target: AgHse1
Experiment: as above
Method in brief: as §1

Binder | SPOT peptide array binding signal intensity
B1 | 766
B2 | 67.5

Target: AgLsb1
Experiment: as above
Method in brief: as §1

Binder | SPOT peptide array binding signal intensity
B1 | 7
B2 | 94.8

Target: AgLsb4
Experiment: as above
Method in brief: as §1

Binder | SPOT peptide array binding signal intensity
B1 | 97
B2 | 2090

Target: AgMyo5
Experiment: as above
Method in brief: as §1

Binder | SPOT peptide array binding signal intensity
B1 | 1.75
B2 | ≤ 0

Target: AgNbp2
Experiment: as above
Method in brief: as §1

Binder | SPOT peptide array binding signal intensity
B1 | 202
B2 | 2250

Target: AgRvs167
Experiment: as above
Method in brief: as §1

Binder | SPOT peptide array binding signal intensity
B1 | 5.67
B2 | 182

Target: AgSho1
Experiment: as above
Method in brief: as §1

Binder | SPOT peptide array binding signal intensity
B1 | 36
B2 | 12.8

Target: AgSla1-D1-D2
Experiment: as above
Method in brief: as §1

Binder | SPOT peptide array binding signal intensity
B1 | 89
B2 | 17

Target: AgSla1-D3
Experiment: as above
Method in brief: as §1

Binder | SPOT peptide array binding signal intensity
B1 | 7
B2 | 7.12

Target: CaAbp1-D1
Experiment: as above
Method in brief: as §1

Binder | SPOT peptide array binding signal intensity
B1 | 1510
B2 | 456

Target: CaAbp1-D2
Experiment: as above
Method in brief: as §1

Binder | SPOT peptide array binding signal intensity
B1 | 858
B2 | 805

Target: CaBbc1
Experiment: as above
Method in brief: as §1

Binder | SPOT peptide array binding signal intensity
B1 | 94.2
B2 | 1900

Target: CaBem1-D1
Experiment: as above
Method in brief: as §1

Binder | SPOT peptide array binding signal intensity
B1 | 16
B2 | 34

Target: CaBzz1-D1
Experiment: as above
Method in brief: as §1

Binder | SPOT peptide array binding signal intensity
B1 | 104
B2 | 388

Target: CaBzz1-D2
Experiment: as above
Method in brief: as §1

Binder | SPOT peptide array binding signal intensity
B1 | 132
B2 | 189

Target: CaCyk3
Experiment: as above
Method in brief: as §1

Binder | SPOT peptide array binding signal intensity
B1 | 17
B2 | 413

Target: CaFus1
Experiment: as above
Method in brief: as §1

Binder | SPOT peptide array binding signal intensity
B1 | 615
B2 | 141

Target: CaHof1
Experiment: as above
Method in brief: as §1

Binder | SPOT peptide array binding signal intensity
B1 | 1.25
B2 | 0.25

Target: CaHse1
Experiment: as above
Method in brief: as §1

Binder | SPOT peptide array binding signal intensity
B1 | 38
B2 | 56.1

Target: CaLsb1
Experiment: as above
Method in brief: as §1

Binder | SPOT peptide array binding signal intensity
B1 | 1.5
B2 | 1.25

Target: CaLsb4
Experiment: as above
Method in brief: as §1

Binder | SPOT peptide array binding signal intensity
B1 | 79
B2 | 2000

Target: CaMyo5
Experiment: as above
Method in brief: as §1

Binder | SPOT peptide array binding signal intensity
B1 | 1.5
B2 | 8

Target: CaNbp2
Experiment: as above
Method in brief: as §1

Binder | SPOT peptide array binding signal intensity
B1 | 271
B2 | 1770

Target: CaRvs167
Experiment: as above
Method in brief: as §1

Binder | SPOT peptide array binding signal intensity
B1 | 11.7
B2 | 1240

Target: CaRvs167-3
Experiment: as above
Method in brief: as §1

Binder | SPOT peptide array binding signal intensity
B1 | 67.2
B2 | 6

Target: CaSho1
Experiment: as above
Method in brief: as §1

Binder | SPOT peptide array binding signal intensity
B1 | 506
B2 | 19.5

Target: CaSla1-D1-D2
Experiment: as above
Method in brief: as §1

Binder | SPOT peptide array binding signal intensity
B1 | 30
B2 | 796

Target: CaSla1-D3
Experiment: as above
Method in brief: as §1

Binder | SPOT peptide array binding signal intensity
B1 | 0.5
B2 | 5

Target: ScAbp1
Experiment: as above
Method in brief: as §1

Binder | SPOT peptide array binding signal intensity
B1 | 39
B2 | 280

Target: ScBbc1
Experiment: as above
Method in brief: as §1

Binder | SPOT peptide array binding signal intensity
B1 | 12.8
B2 | 514

Target: ScBem1-D1
Experiment: as above
Method in brief: as §1

Binder | SPOT peptide array binding signal intensity
B1 | 62
B2 | 6.5

Target: ScBzz1-D1
Experiment: as above
Method in brief: as §1

Binder | SPOT peptide array binding signal intensity
B1 | 20
B2 | 43.2

Target: ScBzz1-D2
Experiment: as above
Method in brief: as §1

Binder | SPOT peptide array binding signal intensity
B1 | 15
B2 | 25.8

Target: ScCyk3
Experiment: as above
Method in brief: as §1

Binder | SPOT peptide array binding signal intensity
B1 | 181
B2 | 22

Target: ScFus1
Experiment: as above
Method in brief: as §1

Binder | SPOT peptide array binding signal intensity
B1 | 242
B2 | ≤ 0

Target: ScHof1
Experiment: as above
Method in brief: as §1

Binder | SPOT peptide array binding signal intensity
B1 | 1.5
B2 | 0.5

Target: ScHse1
Experiment: as above
Method in brief: as §1

Binder | SPOT peptide array binding signal intensity
B1 | 1420
B2 | 389

Target: ScLsb1
Experiment: as above
Method in brief: as §1

Binder | SPOT peptide array binding signal intensity
B1 | 6.25
B2 | 258

Target: ScLsb2
Experiment: as above
Method in brief: as §1

Binder | SPOT peptide array binding signal intensity
B1 | 11
B2 | 56

Target: ScLsb3
Experiment: as above
Method in brief: as §1

Binder | SPOT peptide array binding signal intensity
B1 | 162
B2 | 5960

Target: ScLsb4
Experiment: as above
Method in brief: as §1

Binder | SPOT peptide array binding signal intensity
B1 | 13
B2 | 1750

Target: ScMyo3
Experiment: as above
Method in brief: as §1

Binder | SPOT peptide array binding signal intensity
B1 | 4
B2 | 2

Target: ScMyo5
Experiment: as above
Method in brief: as §1

Binder | SPOT peptide array binding signal intensity
B1 | 6
B2 | 1.25

Target: ScNbp2
Experiment: as above
Method in brief: as §1

Binder | SPOT peptide array binding signal intensity
B1 | 256
B2 | 3100

Target: ScPex13
Experiment: as above
Method in brief: as §1

Binder | SPOT peptide array binding signal intensity
B1 | 7.5
B2 | 1420

Target: ScRvs167
Experiment: as above
Method in brief: as §1

Binder | SPOT peptide array binding signal intensity
B1 | 33
B2 | 2300

Target: ScSho1
Experiment: as above
Method in brief: as §1

Binder | SPOT peptide array binding signal intensity
B1 | 681
B2 | 163

Target: ScSla1-D1-D2
Experiment: as above
Method in brief: as §1

Binder | SPOT peptide array binding signal intensity
B1 | 362
B2 | 1000

Target: ScSla1-D3
Experiment: as above
Method in brief: as §1

Binder | SPOT peptide array binding signal intensity
B1 | 30
B2 | 18

Target: SpAbp1-D1
Experiment: as above
Method in brief: as §1

Binder | SPOT peptide array binding signal intensity
B1 | 512
B2 | 147

Target: SpBbc1
Experiment: as above
Method in brief: as §1

Binder | SPOT peptide array binding signal intensity
B1 | 2
B2 | 380

Target: SpBzz1-D1
Experiment: as above
Method in brief: as §1

Binder | SPOT peptide array binding signal intensity
B1 | 122
B2 | 466

Target: SpBzz1-D2
Experiment: as above
Method in brief: as §1

Binder | SPOT peptide array binding signal intensity
B2 | 1.5

Target: SpCyk3
Experiment: as above
Method in brief: as §1

Binder | SPOT peptide array binding signal intensity
B2 | 6.75

Target: SpHof1
Experiment: as above
Method in brief: as §1

Binder | SPOT peptide array binding signal intensity
B2 | 297

Target: SpHof1-2
Experiment: as above
Method in brief: as §1

Binder | SPOT peptide array binding signal intensity
B2 | 441

Target: SpHof1-3
Experiment: as above
Method in brief: as §1

Binder | SPOT peptide array binding signal intensity
B2 | 278

Target: SpHse1
Experiment: as above
Method in brief: as §1

Binder | SPOT peptide array binding signal intensity
B2 | 297

Target: SpLsb1
Experiment: as above
Method in brief: as §1

Binder | SPOT peptide array binding signal intensity
B2 | 350

Target: SpLsb4
Experiment: as above
Method in brief: as §1

Binder | SPOT peptide array binding signal intensity
B2 | 5510

Target: SpMyo1
Experiment: as above
Method in brief: as §1

Binder | SPOT peptide array binding signal intensity
B2 | 37.8

Target: SpNbp2
Experiment: as above
Method in brief: as §1

Binder | SPOT peptide array binding signal intensity
B2 | 81.5

Target: SpPex13
Experiment: as above
Method in brief: as §1

Binder | SPOT peptide array binding signal intensity
B2 | 4.25

Target: SpRvs167
Experiment: as above
Method in brief: as §1

Binder | SPOT peptide array binding signal intensity
B2 | 3150

Target: SpSla1-D1-D2
Experiment: as above
Method in brief: as §1

Binder | SPOT peptide array binding signal intensity
B2 | 13

Target: SpSla1-D3
Experiment: as above
Method in brief: as §1

Binder | SPOT peptide array binding signal intensity
B2 | 2
